PubChem BioAssay
The source made the active and inactive calls.

Tests used:
[1] = optical density shifts of acrAB sulA E. coli – strain DRC41, OD650, 48 h, E. coli filamentation inducer project, primary screen (AID 1152); details: higher = more signal, called active from +8 up or from −8 down;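 further: E. coli MC1000 strain DRC41 lacking acrAB efflux pump and sulA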
[2] = probe aLefty1 binding on compound microarray – biochemical, small-molecule microarray, 635/667 nm fluorescence, primary screen (AID 1153); details: higher = more signal;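 further: score merges spot fluorescence with signal-to-noise ratio from the scanned slide images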
[3] = plasmodial surface anion channel blockers, osmotic lysis – cell-based, P. falciparum Indochina, OD700, 1 h, primary screen (AID 1154); details: P. falciparum Indochina infected RBC osmotic lysis, higher = more signal, called active from +8 up or from −8 down
[4] = plasmodial surface anion channel blockers, osmotic lysis – cell-based, P. falciparum Indochina, OD700, 2 h, primary screen (AID 1155);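 further: lysis reports solute entry through the parasite surface anion channel PSAC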; details: P. falciparum Indochina infected erythrocytes, higher = more signal, called active from +8 up or from −8 down
[5] = changes in parasitized red cell lysis, either direction – P. falciparum Indochina, OD700, 3 h, PSAC antagonist project, primary screen (AID 1156); details: P. falciparum-infected erythrocytes, osmotic lysis, higher = more signal, called active from +8 up or from −8 down
[6] = plasmodial surface anion channel blockers, osmotic lysis – cell-based, P. falciparum Indochina, OD700, 18 h, primary screen (AID 1157); details: P. falciparum Indochina infected erythrocytes, osmotic lysis OD700, 18 h; higher = more signal, called active from +8 up or from −8 down
[7] = S6 kinase pathway phospho-S6 level changes – cell-based, A549, cytoblot, luminescence, serum-stimulated, primary screen (AID 1158); details: 5 h, higher = more signal;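 further: serum-stimulated A549 lung adenocarcinoma cells; signal is phosphorylated S6 detected by cytoblot immunostaining with HRP secondary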
[8] = biological target: NADPH oxidase 2 (Homo sapiens) (UniProt P04839); experiment: compounds shifting NOX2 Amplex Red fluorescence – cell-based, HEK293-NOX2, PMA-stimulated, NOX inhibitor project, primary screen (AID 1159); details: 45 min, higher = more signal, called active from +8 up or from −8 down; further: test concentration not given here
[9] = biological target: NADPH oxidase 4 (Homo sapiens) (UniProt Q9NPH5); experiment: compounds shifting NOX4 Amplex Red fluorescence – cell-based, HEK293-NOX4, tetracycline-induced, NOX inhibitor project, primary screen (AID 1160); details: HEK293-NOX4, Amplex Red H2O2 fluorescence, 45 min; higher = more signal, called active from +8 up or from −8 down
[10] = biological target: NADPH oxidase 5 (Homo sapiens) (UniProt Q96PH1); experiment: compounds shifting NOX5 Amplex Red fluorescence – cell-based, HEK293-NOX5, NOX inhibitor project, primary screen (AID 1161); details: HEK293-NOX5, ionomycin, 45 min, higher = more signal
Sequence of NADPH oxidase 5 (Homo sapiens) (Q96PH1 whole entry, looked up): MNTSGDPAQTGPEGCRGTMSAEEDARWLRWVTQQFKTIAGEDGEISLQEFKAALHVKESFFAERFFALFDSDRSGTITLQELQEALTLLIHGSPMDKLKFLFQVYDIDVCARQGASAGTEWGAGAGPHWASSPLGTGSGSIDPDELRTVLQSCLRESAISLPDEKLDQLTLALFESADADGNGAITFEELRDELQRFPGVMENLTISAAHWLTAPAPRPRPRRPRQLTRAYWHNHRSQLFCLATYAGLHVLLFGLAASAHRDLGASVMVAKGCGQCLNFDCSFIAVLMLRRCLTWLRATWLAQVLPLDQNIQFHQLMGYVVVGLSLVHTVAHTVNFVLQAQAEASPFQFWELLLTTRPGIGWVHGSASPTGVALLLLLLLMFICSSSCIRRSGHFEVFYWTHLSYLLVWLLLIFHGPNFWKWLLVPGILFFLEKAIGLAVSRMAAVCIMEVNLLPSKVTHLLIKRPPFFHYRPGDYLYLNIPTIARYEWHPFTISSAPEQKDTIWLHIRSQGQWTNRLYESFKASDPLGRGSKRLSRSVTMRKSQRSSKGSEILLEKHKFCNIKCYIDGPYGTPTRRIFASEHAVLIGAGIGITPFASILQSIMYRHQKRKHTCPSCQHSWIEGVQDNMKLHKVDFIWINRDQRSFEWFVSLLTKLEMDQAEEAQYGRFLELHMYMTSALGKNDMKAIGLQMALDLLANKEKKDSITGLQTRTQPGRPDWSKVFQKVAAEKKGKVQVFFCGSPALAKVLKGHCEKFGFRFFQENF

Sequence of NADPH oxidase 4 (Homo sapiens) (Q9NPH5 whole entry, looked up): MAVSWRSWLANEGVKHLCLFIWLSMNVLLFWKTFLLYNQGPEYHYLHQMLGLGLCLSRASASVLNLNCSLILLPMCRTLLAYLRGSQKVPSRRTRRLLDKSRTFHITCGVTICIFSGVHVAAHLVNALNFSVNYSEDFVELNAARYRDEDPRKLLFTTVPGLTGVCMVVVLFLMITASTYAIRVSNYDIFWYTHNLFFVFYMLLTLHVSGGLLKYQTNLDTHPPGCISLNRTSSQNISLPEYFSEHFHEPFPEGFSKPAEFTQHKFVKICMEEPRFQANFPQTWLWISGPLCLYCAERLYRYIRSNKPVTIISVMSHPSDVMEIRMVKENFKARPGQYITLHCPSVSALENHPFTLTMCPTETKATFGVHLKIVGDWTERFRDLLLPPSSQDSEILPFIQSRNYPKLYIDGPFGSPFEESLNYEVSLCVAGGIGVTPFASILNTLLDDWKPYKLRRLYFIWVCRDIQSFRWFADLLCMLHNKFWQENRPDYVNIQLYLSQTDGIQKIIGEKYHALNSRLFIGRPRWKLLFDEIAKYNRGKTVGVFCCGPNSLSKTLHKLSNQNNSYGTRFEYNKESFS
Sequence of NADPH oxidase 2 (Homo sapiens) (P04839 whole entry, looked up): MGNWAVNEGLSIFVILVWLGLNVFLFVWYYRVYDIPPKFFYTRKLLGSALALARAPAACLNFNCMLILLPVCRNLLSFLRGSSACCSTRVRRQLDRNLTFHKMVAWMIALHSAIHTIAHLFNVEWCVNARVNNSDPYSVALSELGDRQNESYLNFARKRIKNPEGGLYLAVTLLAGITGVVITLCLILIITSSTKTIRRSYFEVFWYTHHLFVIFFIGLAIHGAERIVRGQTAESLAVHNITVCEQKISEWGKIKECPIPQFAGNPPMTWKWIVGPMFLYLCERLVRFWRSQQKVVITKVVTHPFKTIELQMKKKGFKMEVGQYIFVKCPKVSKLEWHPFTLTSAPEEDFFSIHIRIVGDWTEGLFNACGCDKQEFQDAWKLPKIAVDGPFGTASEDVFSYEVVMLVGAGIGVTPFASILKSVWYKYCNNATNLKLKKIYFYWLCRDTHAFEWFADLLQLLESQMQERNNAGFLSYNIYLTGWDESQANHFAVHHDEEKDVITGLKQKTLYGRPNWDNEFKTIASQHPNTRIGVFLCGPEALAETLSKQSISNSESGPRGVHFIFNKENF

Row | Compound | z-score [1] | composite z-score [2] | z-score [3] | z-score [4] | z-score [5] | z-score [6] | z-score [7] | z-score [8] | z-score [9] | z-score [10]
1 | C[C@]1(C(=O)NCC(F)(F)F)c2ccccc2C(=O)N(Cc2cc(C(F)(F)F)cc(C(F)(F)F)c2)[C@H]1c1ccc(CO)cc1 | 1.17 (inactive) | 0.0774 | 3.54 (inactive) | -0.0979 (inactive) | -0.29 (inactive) | -0.16 (inactive) | 0.361 | -0.905 (inactive) | 0.565 (inactive) | 0.648
2 | [N-]=[N+]=NCc1ccccc1[C@H]1OC(c2ccc(OCCCO)cc2)=N[C@@]1(Cc1ccccc1N=[N+]=[N-])C(=O)O | -1.17 (inactive) | 0.479 | 22.2 (active) | 3.83 (inactive) | 0.0591 (inactive) | 0.395 (inactive) | -0.314 | 0.831 (inactive) | 0.982 (inactive) | 1.51
3 | C=CCOC(=O)[C@@H]1[C@H]2C(=O)O[C@H](c3ccccc3)[C@H](c3ccccc3)N2[C@H](c2ccc(OCCOC(=O)[C@H]3C[C@H]4C(=O)N[C@@H](CCCCN(C)C)C(=O)N4[C@H]3c3cccc(OCCO)c3)cc2)[C@@]12C(=O)Nc1ccccc12 | 0.171 (inactive) | 0.464 | 0.323 (inactive) | 0.0285 (inactive) | -0.703 (inactive) | 0.0555 (inactive) | -0.547 | 0.209 (inactive) | -0.186 (inactive) | -0.538
4 | CS(=O)(=O)CCOC(=O)C1=CC(CCCO)=CC(C2CC2)N(Cc2sc3ccccc3c2Cl)C=C1C(=O)OCCS(C)(=O)=O (stereo not given) | -0.406 (inactive) | 0.52 | 12.8 (active) | 2.13 (inactive) | 0.978 (inactive) | 1.41 (inactive) | 0.248 | -0.739 (inactive) | -0.315 (inactive) | -1.11
5 | CC(C)[Si](C#Cc1ccccc1)(O[C@H](c1ccccc1)c1cn(Cc2ccccc2)nn1)C(C)C | 1.57 (inactive) | -0.275 | 1.66 (inactive) | 1.53 (inactive) | -1.39 (inactive) | 0.554 (inactive) | 0.0866 | 0.789 (inactive) | -1.18 (inactive) | -2.98
6 | C=CC[C@H](OC(=O)Nc1ccc(SC)cc1)c1ccc(O)c(F)c1 | -0.705 (inactive) | 0.0226 | 23.6 (active) | 4.93 (inactive) | 1.45 (inactive) | 0.966 (inactive) | 0.49 | -5.66 (inactive) | -2.66 (inactive) | -3.08
7 | [N-]=[N+]=NCc1ccccc1[C@H]1OC(c2ccc(OCCCO)cc2)=N[C@@]1(Cc1ccccc1N=[N+]=[N-])C(N)=O | -0.0584 (inactive) | 0.439 | 22.9 (active) | 3.47 (inactive) | 1.46 (inactive) | 0.79 (inactive) | 0.362 | -4.46 (inactive) | -0.74 (inactive) | -2.11
8 | COC(=O)[C@@]1(Cc2ccc(OC)cc2)[C@H]2c3cc(C(=O)N(C)C)n(Cc4c(CO)[nH]cc(C)c4=O)c3C[C@H]2CN1C(=O)c1ccccc1 | -2.08 (inactive) | 0.318 | 2.77 (inactive) | 0.814 (inactive) | 0.072 (inactive) | 0.643 (inactive) | -0.507 | -0.0394 (inactive) | -0.719 (inactive) | -0.777
9 | O=C1O[C@H](c2ccccc2)[C@H](c2ccccc2)N2[C@H]1[C@@H](C(=O)O)[C@]1(C(=O)Nc3ccc(C#CC4(O)CCCCCC4)cc31)[C@H]2c1ccccc1OCCO | 0.782 (inactive) | 0.708 | -2.1 (inactive) | -0.922 (inactive) | -14.7 (active) | -0.743 (inactive) | 0.364 | 2.49 (inactive) | -1.56 (inactive) | -1.32
10 | O=C1c2ccccc2[C@](Cc2ccccc2I)(C(=O)NCCN2CCOCC2)[C@H](c2ccc(CO)cc2)N1Cc1ccccc1C(F)(F)F | -2.6 (inactive) | 0.284 | 7.91 (inactive) | 1.13 (inactive) | 1.59 (inactive) | 0.65 (inactive) | 0.401 | -1.06 (inactive) | 0.814 (inactive) | 1.15
11 | COCCOC(=O)N1C(=O)[C@@]2(c3ccccc31)[C@H](C(=O)Nc1nc3ccccc3s1)[C@H]1C(=O)O[C@H](c3ccccc3)[C@H](c3ccccc3)N1[C@@H]2c1ccccc1OCCO | 0.253 (inactive) | 0.941 | 4.98 (inactive) | 2.57 (inactive) | 0.0618 (inactive) | 1.95 (inactive) | -0.0149 | 1.91 (inactive) | -0.601 (inactive) | 1.17
12 | COC(=O)[C@]1(Cc2ccccc2N=[N+]=[N-])N=C(c2ccc(OCCCO)cc2)O[C@@H]1c1ccccc1CN=[N+]=[N-] | -1.01 (inactive) | -0.0012 | 22.2 (active) | 9.37 (active) | -0.732 (inactive) | 2.26 (inactive) | 0.76 | -2.97 (inactive) | 0.167 (inactive) | -2.43
13 | COC(=O)[C@@]1(Cc2ccccc2)[C@H]2c3cc(C(=O)N(C)C)n(Cc4ccc(Cl)c(C(F)(F)F)c4)c3C[C@H]2CN1C(=O)c1ccccc1 | -2.34 (inactive) | 0.936 | 2.46 (inactive) | 0.943 (inactive) | 0.453 (inactive) | 1.18 (inactive) | -0.114 | 0.0852 (inactive) | -0.895 (inactive) | -1.92
14 | COCCOC(=O)N1C(=O)[C@@]2(c3cc(C#CCC(C(=O)OC)C(=O)OC)ccc31)[C@H](C(=O)N1CCc3cc(OC)c(OC)cc3C1)[C@H]1C(=O)O[C@H](c3ccccc3)[C@H](c3ccccc3)N1[C@@H]2c1ccccc1OCCO | 1.25 (inactive) | -0.314 | 2.96 (inactive) | 1.42 (inactive) | 0.358 (inactive) | 0.265 (inactive) | -0.0797 | 1.48 (inactive) | 1.57 (inactive) | 0.966
15 | [N-]=[N+]=Nc1ccccc1C[C@]1(C(=O)N2CCCCC2)N=C(c2ccc(OCCCO)cc2)O[C@H]1c1ccccc1 | 0.699 (inactive) | 0.179 | 18 (active) | 4.52 (inactive) | 3.48 (inactive) | 1.87 (inactive) | -0.0985 | -1.76 (inactive) | -0.593 (inactive) | -1.68
16 | COC(=O)C(CC#Cc1ccc2c(c1)[C@]1(C(=O)N2)[C@H](c2ccccc2OCCO)N2[C@H](c3ccccc3)[C@H](c3ccccc3)OC(=O)[C@H]2[C@@H]1C(=O)N1CCN(c2ncccn2)CC1)C(=O)OC | -0.577 (inactive) | -0.0984 | 3.02 (inactive) | 1.49 (inactive) | 0.928 (inactive) | 0.565 (inactive) | -0.512 | 0.803 (inactive) | 0.849 (inactive) | 2.23
17 | CC(C)c1ccc(NN2C(C(O)C3=C[C@H]4C[C@@H](C3)C4(C)C)C=CC3C(=O)N(c4ccccc4)C(=O)C32)cc1 (stereo not given in full) | -0.736 (inactive) | 0.587 | 1.8 (inactive) | 1.13 (inactive) | 0.0675 (inactive) | 1.37 (inactive) | -0.578 | -0.843 (inactive) | -3.08 (inactive) | -1.62
